{"source": "PubChem BioAssay (NCI)", "assay": "NCI Yeast Anticancer Drug Screen. Data for the sgs1 strain (AID 173);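 further: 0% = growth of vehicle-only control cultures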", "conditions": "S. cerevisiae sgs1 mutant, hits give high values", "procedure": "Growth inhibition of yeast strains with defined genetic alterations is measured as a screen for potential anti-cancer activity. Selected strains with alterations in DNA damage repair or cell cycle control were exposed to compounds and growth inhibition was measured relative to vehicle treated controls. The strain used in this assay is sgs1", "note": "Compounds without any hit were thinned out: in the full panel of roughly 79,000, 15% have a hit. Active and inactive are the calls of the source. No stated cut-off is given here; in the data, active means growth inhibition above about 70%; inactive means the rest.", "data": [{"smiles": "COc1ccc(/C(=N/O)c2ccccc2C2=Nc3ccccc3C(NCc3ccccc3)O2)cc1C", "note": "(stereo not given)", "values": [{"measurement": "growth inhibition", "setting": "at 1.2 µM", "value": "-2% (inactive)"}, {"measurement": "growth inhibition", "setting": "at 3.7 µM", "value": "-2% (inactive)"}, {"measurement": "growth inhibition", "setting": "at 11.0 µM", "value": "2% (inactive)"}, {"measurement": "growth inhibition", "setting": "at 33.0 µM", "value": "45% (inactive)"}, {"measurement": "growth inhibition", "setting": "at 100.0 µM", "value": "95% (active)"}]}, {"smiles": "CSc1ccc2c(c1)C(N1CCN(C)CC1)Cc1ccccc1S2", "note": "(stereo not given)", "values": [{"measurement": "growth inhibition", "setting": "at 1.2 µM", "value": "-34% (inactive)"}, {"measurement": "growth inhibition", "setting": "at 3.7 µM", "value": "-84% (inactive)"}, {"measurement": "growth inhibition", "setting": "at 11.0 µM", "value": "-27% (inactive)"}, {"measurement": "growth inhibition", "setting": "at 33.0 µM", "value": "70% (active)"}, {"measurement": "growth inhibition", "setting": "at 100.0 µM", "value": "98% (active)"}]}, {"smiles": "CCN(CC)CCSc1c2ccccc2nc2cc(NCC(=O)Nc3ccccc3-c3ccccc3NC(=O)CNc3ccc4c(SCCN(CC)CC)c5ccccc5nc4c3)ccc12", "values": [{"measurement": "growth inhibition", "setting": "at 1.2 µM", "value": "-14% (inactive)"}, {"measurement": "growth inhibition", "setting": "at 3.7 µM", "value": "-18% (inactive)"}, {"measurement": "growth inhibition", "setting": "at 11.0 µM", "value": "-22% (inactive)"}, {"measurement": "growth inhibition", "setting": "at 33.0 µM", "value": "63% (inactive)"}, {"measurement": "growth inhibition", "setting": "at 100.0 µM", "value": "96% (active)"}]}, {"smiles": "CCCCCCCCCC/C=C\\CC(=O)O", "values": [{"measurement": "growth inhibition", "setting": "at 1.2 µM", "value": "-3% (inactive)"}, {"measurement": "growth inhibition", "setting": "at 3.7 µM", "value": "-2% (inactive)"}, {"measurement": "growth inhibition", "setting": "at 11.0 µM", "value": "2% (inactive)"}, {"measurement": "growth inhibition", "setting": "at 33.0 µM", "value": "31% (inactive)"}, {"measurement": "growth inhibition", "setting": "at 100.0 µM", "value": "99% (active)"}]}, {"smiles": "Nc1ccc2ncc(Nc3ccc(Cl)c(Cl)c3)nc2c1", "values": [{"measurement": "growth inhibition", "setting": "at 1.2 µM", "value": "0% (inactive)"}, {"measurement": "growth inhibition", "setting": "at 3.7 µM", "value": "17% (inactive)"}, {"measurement": "growth inhibition", "setting": "at 11.0 µM", "value": "78% (active)"}, {"measurement": "growth inhibition", "setting": "at 33.0 µM", "value": "97% (active)"}, {"measurement": "growth inhibition", "setting": "at 100.0 µM", "value": "97% (active)"}]}, {"smiles": "O=S(=O)(O)c1ccc2c(N=Nc3c(O)ccc4ccccc34)cccc2c1", "values": [{"measurement": "growth inhibition", "setting": "at 1.2 µM", "value": "2% (inactive)"}, {"measurement": "growth inhibition", "setting": "at 3.7 µM", "value": "11% (inactive)"}, {"measurement": "growth inhibition", "setting": "at 11.0 µM", "value": "47% (inactive)"}, {"measurement": "growth inhibition", "setting": "at 33.0 µM", "value": "67% (inactive)"}, {"measurement": "growth inhibition", "setting": "at 100.0 µM", "value": "77% (active)"}]}, {"smiles": "O=c1oc(C(C(F)(F)F)C(F)(F)F)nc2ccccc12", "values": [{"measurement": "growth inhibition", "setting": "at 1.2 µM", "value": "26% (inactive)"}, {"measurement": "growth inhibition", "setting": "at 3.7 µM", "value": "39% (inactive)"}, {"measurement": "growth inhibition", "setting": "at 11.0 µM", "value": "40% (inactive)"}, {"measurement": "growth inhibition", "setting": "at 33.0 µM", "value": "43% (inactive)"}, {"measurement": "growth inhibition", "setting": "at 100.0 µM", "value": "46% (inactive)"}]}, {"smiles": "O=C(/C(=C/c1ccccc1)CBr)c1ccccc1", "values": [{"measurement": "growth inhibition", "setting": "at 1.2 µM", "value": "5% (inactive)"}, {"measurement": "growth inhibition", "setting": "at 3.7 µM", "value": "21% (inactive)"}, {"measurement": "growth inhibition", "setting": "at 11.0 µM", "value": "77% (active)"}, {"measurement": "growth inhibition", "setting": "at 33.0 µM", "value": "96% (active)"}, {"measurement": "growth inhibition", "setting": "at 100.0 µM", "value": "99% (active)"}]}]}
